Our source for the composite z-score and z-score values is PubChem BioAssay.

Assay [1] in a line: compounds binding Alexa647 anti-His antibody – biochemical, small-molecule microarray, 635 nm fluorescence, artefact control for SMM control protein annotation, primary screen (AID 1128).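 Also: score merges feature fluorescence with signal-to-noise for each printed compound spot.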 The note with it: higher = more signal.
For assay [2], the system named is Human papillomavirus type 1a E7 protein (residues 1-88). Description: HPV1a E7 small-molecule binders, primary screen, biochemical, small-molecule microarray, residues 1-88, 635 nm (AID 1129). The note with it: small-molecule microarray binding, fluorescence 635 nm; higher = more signal.
The target of assay [3] is Focal adhesion kinase 1 (Homo sapiens) (UniProt Q05397). Description: PTK2 protein binding on printed compound slides – biochemical, small-molecule microarray, 635/667 nm fluorescence, BSA, DTT, primary screen (AID 1130).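 Also: composite of spot emission at 667 nm and signal to noise over triplicate slides.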 The conditions noted are these: 635 nm fluorescence, higher = more signal.
Assay [4] relates to Fibrinogen (Alexa647-labelled). Description: Alexa647-fibrinogen binding to printed small molecules – biochemical, small-molecule microarray, 635/667 nm fluorescence, artefact control for SMM control-protein annotation, profiling panel (AID 1131).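 Also: z-score merges 667 nm fluorescence with per-spot signal-to-noise over triplicate slides.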 The note with it: fibrinogen-A647 binding fluorescence, higher = more signal.
Assay [5] concerns the target Follistatin (Homo sapiens) (UniProt P19883). Description: FST protein binding to printed compounds – biochemical, small-molecule microarray, 635/667 nm fluorescence, primary screen (AID 1132). The conditions noted are these: 635 nm fluorescence, higher = more signal.
In assay [6] the target is Fibroblast growth factor 2 (Homo sapiens) (UniProt P09038). Put plainly: basic fibroblast growth factor binding to printed compounds – biochemical, small-molecule microarray, 635/667 nm fluorescence, primary screen (AID 1133). The note with it: FGF2, fluorescence 635/667, higher = more signal.
Assay [7] can be described thus: JC-1 mitochondrial potential readout, lung cancer cells – cell-based, A549, JC-1 fluorescence, basal, 24 h, 100 nL, profiling panel (AID 1138).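 Also: A549 lung adenocarcinoma cells under basal conditions with no added stimulus; test concentration not given here.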 The conditions noted are these: higher = more signal.
The next assay concerns Lefty1. Description: Lefty1 protein binding to printed compounds – biochemical, small-molecule microarray, 635/667 nm fluorescence, primary screen (AID 1139). The note with it: fluorescence 635/667, higher = more signal.
The subject of assay [8] is wheat germ agglutinin (Triticum aestivum), Alexa647-labelled. Description: Alexa647-WGA lectin binding to printed small molecules – biochemical, small-molecule microarray, 635/667 nm fluorescence, artefact control for SMM control-protein annotation, profiling panel (AID 1140).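 Also: score merges 667 nm feature emission with signal to noise over triplicate slides.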 The conditions noted are these: WGA-A647 binding, 635 nm fluorescence, higher = more signal.
Assay [9] has as its target Luciferin 4-monooxygenase (Photinus pyralis) (UniProt P08659). Put plainly: inhibition of purified Photinus pyralis luciferase – biochemical, luminescence, purified enzyme, 2006 set, primary screen (AID 1141).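 Also: cell-free assay with purified firefly luciferase at 100 ng per well in PBS; test concentration not given here.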 The conditions noted are these: purified firefly luciferase, SteadyGlo luminescence, 30 min; higher = more signal, called active from +8 up or from −8 down.
Assay [10] concerns Wnt5a (protein binding on small-molecule microarray). Put plainly: small molecules binding Wnt5a protein – biophysical, small-molecule microarray, 635/667 nm fluorescence, primary screen (AID 1142).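 Also: fluorescence read at 667 nm with signal to noise per printed feature.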 The conditions noted are these: 635 nm fluorescence, higher = more signal.
Assay [11] in a line: ATP-based viability of Huh7 replicon cells – cell-based, CellTiter-Glo luminescence, basal, 48 h, cytotoxicity control for HCV replication inhibitor project, primary screen (AID 1143).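 Also: Huh7 hepatoma cells carrying a hepatitis C replication reporter with no stimulus; test concentration not given here.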 The conditions noted are these: higher = more signal, called active from +8 up or from −8 down.
Assay [12] is described as follows: Pseudomonas biofilm growth suppression – PAO1 strain, BacTiter-Glo luminescence, LB-PBS, primary screen (AID 1144). The conditions noted are these: P. aeruginosa PAO1 biofilm, 12 h, higher = more signal.
Assay [13] is described as follows: basal CRE-LacZ reporter activity in PC12 – cell-based, unstimulated, primary screen (AID 1145). The conditions noted are these: no forskolin, luminescence, 4.5 h, higher = more signal, called active from +8 up or from −8 down.
A short description of assay [14]: forskolin-driven CRE-LacZ activity in PC12 – cell-based, CRE-LacZ reporter, forskolin-stimulated, primary screen (AID 1146).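 Also: PC12 cells with 6xCRE LacZ reporter stimulated by forskolin 10 µM; beta-galactosidase reporter signal reflecting CREB driven transcription.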 The note with it: luminescence, 4.5 h, higher = more signal, called active from +8 up or from −8 down.
For assay [15], the target named is Streptavidin (Streptomyces avidinii) (UniProt P22629). Description: compounds binding control protein streptavidin – biophysical, small-molecule microarray, 635/667 nm fluorescence, artefact control for SMM compound annotation, primary screen (AID 1147).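 Also: signal reflects streptavidin binding to arrayed compounds as a control protein.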 The note with it: higher = more signal.
A short description of assay [16]: probe aInhba binding on compound microarray – biochemical, small-molecule microarray, 635/667 nm fluorescence, primary screen (AID 1148).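 Also: score merges 667nm spot fluorescence with signal-to-noise for antibody binding to printed compounds.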 The note with it: higher = more signal.
Assay [17] concerns the target Torsin-1A (Homo sapiens) (UniProt O14656). Put plainly: TOR1A wild-type binding on microarray – cell lysate, small-molecule microarray, lysate, 635/667 nm, primary screen (AID 1149). The conditions noted are these: COS7 hTOR1A-WT lysate, 635 nm fluorescence, higher = more signal.
Assay [18] shares this target. Put plainly: torsin A mutant lysate binding on microarrays – cell lysate, small-molecule microarray, COS7 lysate, 635/667 nm fluorescence, primary screen (AID 1150).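 Also: score pools 667 nm emission and signal to noise measuring lysate protein binding.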 The conditions noted are these: COS7 hTOR1A mutant lysate, 635 nm fluorescence, higher = more signal.
Assay [19] concerns Sonic hedgehog protein (Shh). Put plainly: Sonic hedgehog microarray binding compounds – biochemical, small-molecule microarray, 635/667 nm fluorescence, primary screen (AID 1151).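 Also: Shh protein binding to compounds spotted on small-molecule microarray slides; score combines spot fluorescence intensity with signal-to-noise across triplicate slides.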 The conditions noted are these: 635 nm fluorescence, higher = more signal.

Where “and” joins values, the source holds several entries; their conditions need not be identical. Equal values may be shown once. Calls of active or inactive are those of the source. Unless noted, no rule for the calls is given here.

Sequence of Fibroblast growth factor 2 (Homo sapiens) (P09038 whole entry, looked up): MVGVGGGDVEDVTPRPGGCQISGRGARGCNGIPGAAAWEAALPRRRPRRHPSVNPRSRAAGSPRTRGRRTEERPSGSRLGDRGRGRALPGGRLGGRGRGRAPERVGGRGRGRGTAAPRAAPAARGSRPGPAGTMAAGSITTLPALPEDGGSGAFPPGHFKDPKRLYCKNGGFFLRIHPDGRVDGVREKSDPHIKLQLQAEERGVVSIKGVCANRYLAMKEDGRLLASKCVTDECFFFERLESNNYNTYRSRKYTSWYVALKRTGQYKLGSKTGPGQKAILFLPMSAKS
Sequence of Follistatin (Homo sapiens) (P19883 whole entry, looked up): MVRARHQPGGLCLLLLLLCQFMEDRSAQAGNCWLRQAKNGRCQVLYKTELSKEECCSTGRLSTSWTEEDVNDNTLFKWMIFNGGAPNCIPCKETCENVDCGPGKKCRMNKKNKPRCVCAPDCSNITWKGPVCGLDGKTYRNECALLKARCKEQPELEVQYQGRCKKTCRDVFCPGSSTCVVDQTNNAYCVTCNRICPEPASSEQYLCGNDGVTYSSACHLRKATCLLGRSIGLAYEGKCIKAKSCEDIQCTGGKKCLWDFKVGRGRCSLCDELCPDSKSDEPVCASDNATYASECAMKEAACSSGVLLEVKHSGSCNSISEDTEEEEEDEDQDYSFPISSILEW
Sequence of Luciferin 4-monooxygenase (Photinus pyralis) (P08659 whole entry, looked up): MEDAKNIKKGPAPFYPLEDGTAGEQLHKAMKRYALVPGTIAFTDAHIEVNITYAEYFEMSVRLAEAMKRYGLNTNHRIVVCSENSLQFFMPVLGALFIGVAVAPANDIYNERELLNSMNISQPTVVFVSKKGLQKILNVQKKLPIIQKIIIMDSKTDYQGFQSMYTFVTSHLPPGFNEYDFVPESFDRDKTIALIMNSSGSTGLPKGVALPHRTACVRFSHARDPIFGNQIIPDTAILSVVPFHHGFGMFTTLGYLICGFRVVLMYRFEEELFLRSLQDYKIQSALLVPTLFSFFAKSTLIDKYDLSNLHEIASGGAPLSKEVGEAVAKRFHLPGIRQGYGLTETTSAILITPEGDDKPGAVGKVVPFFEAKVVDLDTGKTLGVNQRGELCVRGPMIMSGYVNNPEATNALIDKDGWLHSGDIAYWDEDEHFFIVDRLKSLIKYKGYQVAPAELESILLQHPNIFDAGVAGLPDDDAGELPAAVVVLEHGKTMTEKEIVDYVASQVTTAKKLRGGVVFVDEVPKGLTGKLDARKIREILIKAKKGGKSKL
Sequence of Streptavidin (Streptomyces avidinii) (P22629 whole entry, looked up): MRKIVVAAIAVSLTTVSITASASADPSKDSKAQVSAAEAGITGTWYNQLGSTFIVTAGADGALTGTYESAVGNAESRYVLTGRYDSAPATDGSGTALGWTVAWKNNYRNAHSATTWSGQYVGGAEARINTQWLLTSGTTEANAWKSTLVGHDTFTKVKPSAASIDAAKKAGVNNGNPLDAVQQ
Sequence of Torsin-1A (Homo sapiens) (O14656 whole entry, looked up): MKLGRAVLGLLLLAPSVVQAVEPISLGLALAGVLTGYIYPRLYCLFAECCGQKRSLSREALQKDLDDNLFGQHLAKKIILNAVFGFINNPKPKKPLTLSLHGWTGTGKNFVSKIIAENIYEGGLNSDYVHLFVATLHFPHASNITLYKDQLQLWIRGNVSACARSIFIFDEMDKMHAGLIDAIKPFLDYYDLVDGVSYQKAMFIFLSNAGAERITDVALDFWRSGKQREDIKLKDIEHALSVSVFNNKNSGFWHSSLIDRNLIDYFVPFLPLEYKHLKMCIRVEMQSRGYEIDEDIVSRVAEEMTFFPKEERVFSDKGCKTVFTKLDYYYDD
Sequence of Focal adhesion kinase 1 (Homo sapiens) (Q05397 whole entry, looked up): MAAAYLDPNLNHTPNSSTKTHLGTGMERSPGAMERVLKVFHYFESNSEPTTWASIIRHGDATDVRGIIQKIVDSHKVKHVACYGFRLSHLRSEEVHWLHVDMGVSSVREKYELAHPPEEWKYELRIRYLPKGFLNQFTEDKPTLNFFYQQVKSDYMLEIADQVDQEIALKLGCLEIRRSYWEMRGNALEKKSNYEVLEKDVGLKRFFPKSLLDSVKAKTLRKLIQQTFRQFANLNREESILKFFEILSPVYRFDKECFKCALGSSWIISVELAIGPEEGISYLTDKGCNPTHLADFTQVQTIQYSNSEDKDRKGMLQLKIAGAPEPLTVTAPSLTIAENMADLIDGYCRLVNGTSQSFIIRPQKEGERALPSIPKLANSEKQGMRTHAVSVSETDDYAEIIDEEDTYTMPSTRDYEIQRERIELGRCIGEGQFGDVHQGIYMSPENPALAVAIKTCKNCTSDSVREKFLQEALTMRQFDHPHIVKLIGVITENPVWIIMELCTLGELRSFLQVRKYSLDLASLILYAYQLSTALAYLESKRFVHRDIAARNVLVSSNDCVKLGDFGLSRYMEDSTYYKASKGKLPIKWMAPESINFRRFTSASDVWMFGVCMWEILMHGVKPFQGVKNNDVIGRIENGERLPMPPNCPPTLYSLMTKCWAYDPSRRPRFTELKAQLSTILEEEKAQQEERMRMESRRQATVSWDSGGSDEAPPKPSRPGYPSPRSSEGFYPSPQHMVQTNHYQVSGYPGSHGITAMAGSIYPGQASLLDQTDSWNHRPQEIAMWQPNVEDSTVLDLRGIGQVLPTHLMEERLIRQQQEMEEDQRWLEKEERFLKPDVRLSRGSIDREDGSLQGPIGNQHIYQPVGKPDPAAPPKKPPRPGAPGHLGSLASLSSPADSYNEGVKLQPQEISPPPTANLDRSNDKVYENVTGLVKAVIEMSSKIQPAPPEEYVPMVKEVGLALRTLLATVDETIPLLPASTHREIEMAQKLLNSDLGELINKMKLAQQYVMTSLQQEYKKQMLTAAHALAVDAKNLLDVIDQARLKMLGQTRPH

Regarding `CON(C)C(=O)c1nnc2c3ccccc3n(S(=O)(=O)c3ccc(C)cc3)c2n1`, the composite z-score in assay [1] was 0.397 and 0.647; in assay [2] it was 0.836 and 1.11; in assay [3], 0.323 and 0.0633; in assay [4] it was 0.88 and 0.578; in [5] it was 0.229 and 0.552; in assay [6], 0.43 and 1.31. Also, the composite z-score with Lefty1 is 0.273 and 0.757; in [8] it was 0.184 and 0.328; in assay [10] it was 0.26 and 0.335; in assay [15] it was 1.31 and 1.67; in [16], 0.0543 and -0.0018; with Torsin-1A (Homo sapiens) [17], 0.201 and 1.19. The composite z-score with Torsin-1A (Homo sapiens) [18] was 0.492 and 1.11; in [19] it was 0.642 and 1.22. For the same compound, the z-score in [7] was 0.551 and 0.105; in [9] it was -0.251 (inactive) and -0.0743 (inactive); in assay [11], 0.24 (inactive) and 0.0218 (inactive); in [12] it was 1.36 (inactive) and 0.0837 (inactive); in [13], 1.37 (inactive) and 1.28 (inactive); in assay [14], -0.0387 (inactive) and -0.484 (inactive).

On to `C=CCN(CCCCC)C(=O)C1N(c2ccc(CCO)cc2)C(=O)C2C(C(=O)O)C3C=CC21O3` (stereo not given), for which the composite z-score is -1.26 and -0.352 in assay [1]; -1.44 and -0.943 in assay [2]; -0.886 and -0.776 in assay [3]; -0.916 and -0.657 in assay [4]; -0.974 and -0.877 in assay [5]; -0.989 and -0.883 in [6]. Further, the composite z-score with Lefty1 was -1.47 and -0.885; in assay [8], 0.961 and -0.241; in [10] it was -0.479 and -0.327; in assay [15] it was -1.64 and -1.36; in [16], -0.206 and 0.789; with Torsin-1A (Homo sapiens) [17], -1.94 and -0.448. The composite z-score was 0.101 and -1.53 in the assay with Torsin-1A (Homo sapiens) [18]; -0.568 and 2.02 in assay [19]. The z-score is 0.157 and -0.0775 in assay [7]; -0.929 (inactive) and -0.832 (inactive) in assay [9]; -0.641 (inactive) and -0.552 (inactive) in [11]; 0.839 (inactive) and 0.128 (inactive) in [12]; -0.48 (inactive) and -0.619 (inactive) in assay [13]; 0.589 (inactive) and -0.601 (inactive) in [14].

As for `CC(CO)N1C(=O)[C@@H]2C3C(=O)OCCC=C[C@H]3OC23C=CCN(CCN2CCOCC2)C(=O)[C@@H]13` (stereo not given in full), the composite z-score in assay [1] is 1.29 and 1.37; in assay [2], -0.795 and -0.0944; in [3], 0.0101 and 1.02; in assay [4], -0.288 and 0.15; in assay [5], 0.319 and -0.0336; in [6], -0.454 and -1.45. Moreover, the composite z-score was 0.373 and 0.526 with Lefty1; -0.0856 and 0.329 in assay [8]; -0.0538 and 0.351 in assay [10]; -0.0427 and 1.12 in assay [15]; -0.0719 and 0.0053 in assay [16]; -0.674 and 0.148 with Torsin-1A (Homo sapiens) [17]. Besides, the composite z-score with Torsin-1A (Homo sapiens) [18] was -0.198 and 0.276; in assay [19], 0.521 and 0.746. For the same compound, the z-score in assay [7] is -0.0837 and -0.32; in assay [9] it was -0.272 (inactive) and -0.263 (inactive); in [11], -0.0826 (inactive) and 0.0065 (inactive); in [12], 0.129 (inactive) and 0.971 (inactive); in assay [13], 0.317 (inactive) and -0.492 (inactive); in assay [14], 0.643 (inactive) and 0.22 (inactive).

In the case of `CC(C)CCN1CCc2nc(-c3ccccc3)c3c(c2C1)CO[C@@H](C)C3`, the composite z-score is 0.554 in assay [1]; 0.669 in assay [2]; 0.304 in assay [3]; 0.436 in assay [4]; 0.785 in assay [5]; 0.528 in assay [6]. Moreover, the composite z-score in the assay on Lefty1 came to 0.631; in assay [8], 0.931; in assay [10] it was 0.0842; in assay [15] it was 0.375; in assay [16], 0.0173; with Torsin-1A (Homo sapiens) [17], 0.509. Further, the values for the composite z-score (with Torsin-1A (Homo sapiens) [18]; in assay [19]) were 0.471 and 0.827, respectively. Further, the z-score in assay [7] is 1.19; in assay [9], -1.17 (inactive); in assay [11], 0.267 (inactive); in assay [12], 0.268 (inactive); in assay [13] it was 4.64 (inactive); in [14], -0.44 (inactive).
